Laboratory results published in the supplement of paper PMC8728848.
About 410 targets per protein were measured; listed, in parts, are those with the strongest signals and a random draw of the rest.

Legend:
Test in all cases: glycan array binding signal (z-score within array); higher = stronger binding
Settings in all cases: glycan notation: IUPAC condensed, linker removed
GlcA(b1-6)Gal = target: GlcA(b1-6)Gal
Outline: (§1)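 Arrays were curated from the Consortium for Functional Glycomics database, 3228 in total, and kept only where the protein sequence was available. Binding is expressed as a within-array Z-score. This score was averaged across arrays of the same protein sequence at different concentrations or buffers and across linkers, and negative values can be read as non-binding.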

[1] = target: GlcNAc(a1-4)Gal(b1-4)GalNAc
Outline: as §1

[2] = target: GlcNAc(a1-4)Gal(b1-4)GlcNAc
Outline: as §1

[3] = target: GlcNAc(b1-3)Gal(b1-4)GlcNAc(b1-2)[GlcNAc(b1-3)Gal(b1-4)GlcNAc(b1-6)]Man(a1-6)[GlcNAc(b1-3)Gal(b1-4)GlcNAc(b1-2)Man(a1-3)]Man(b1-4)GlcNAc(b1-4)GlcNAc
Outline: as §1

[4] = target: GlcNAc(b1-3)Gal(b1-4)GlcNAc(b1-3)Gal(b1-4)GlcNAc(b1-3)Gal(b1-4)GlcNAc(b1-2)[GlcNAc(b1-3)Gal(b1-4)GlcNAc(b1-3)Gal(b1-4)GlcNAc(b1-3)Gal(b1-4)GlcNAc(b1-6)]Man(a1-6)[GlcNAc(b1-3)Gal(b1-4)GlcNAc(b1-3)Gal(b1-4)GlcNAc(b1-3)Gal(b1-4)GlcNAc(b1-2)Man(a1-3)]Man(b1-4)GlcNAc(b1-4)[Fuc(a1-6)]GlcNAc
Outline: as §1

[5] = target: GlcNAc(b1-3)Gal(b1-4)GlcNAc(b1-3)Gal(b1-4)GlcNAc(b1-3)Gal(b1-4)GlcNAc(b1-3)Gal(b1-4)GlcNAc(b1-2)Man(a1-3)[GlcNAc(b1-3)Gal(b1-4)GlcNAc(b1-3)Gal(b1-4)GlcNAc(b1-3)Gal(b1-4)GlcNAc(b1-3)Gal(b1-4)GlcNAc(b1-2)Man(a1-6)]Man(b1-4)GlcNAc(b1-4)GlcNAc
Outline: as §1

[6] = target: GlcNAc(b1-3)Gal(b1-4)GlcNAc(b1-6)[Gal(b1-3)]GalNAc
Outline: as §1

[7] = target: GlcNAc(b1-3)Gal(b1-4)GlcNAc(b1-6)[GlcNAc(b1-3)Gal(b1-3)]GalNAc
Outline: as §1

[8] = target: GlcNAc(b1-3)[GlcNAc(b1-6)]Gal(b1-4)GlcNAc
Outline: as §1

Kdn(a2-3)Gal(b1-3)GlcNAc = target: Kdn(a2-3)Gal(b1-3)GlcNAc
Outline: as §1

[9] = target: Man(a1-2)Man(a1-2)Man(a1-3)Man
Outline: as §1

Man(a1-2)Man(a1-3)Man = target: Man(a1-2)Man(a1-3)Man
Outline: as §1

[10] = target: Man(a1-3)[Man(a1-6)]Man(b1-4)GlcNAc(b1-4)GlcNAc
Outline: as §1

Man(a1-6)Man = target: Man(a1-6)Man
Outline: as §1

[11] = target: Neu5Ac(a2-3)Gal(b1-4)GlcNAc(b1-2)Man(a1-3)[Neu5Ac(a2-6)Gal(b1-4)GlcNAc(b1-2)Man(a1-6)]Man(b1-4)GlcNAc(b1-4)GlcNAc
Outline: as §1

[12] = target: Neu5Ac(a2-3)Gal(b1-4)GlcNAc(b1-2)[Neu5Ac(a2-3)Gal(b1-4)GlcNAc(b1-6)]Man(a1-6)[Neu5Ac(a2-3)Gal(b1-4)GlcNAc(b1-2)Man(a1-3)][GlcNAc(b1-4)]Man(b1-4)GlcNAc(b1-4)GlcNAc
Outline: as §1

[13] = target: Neu5Ac(a2-3)Gal(b1-4)GlcNAc(b1-3)Gal(b1-4)GlcNAc(b1-3)Gal(b1-4)GlcNAc(b1-2)Man(a1-3)[Neu5Ac(a2-3)Gal(b1-4)GlcNAc(b1-3)Gal(b1-4)GlcNAc(b1-3)Gal(b1-4)GlcNAc(b1-2)Man(a1-6)]GalNAc
Outline: as §1

[14] = target: Neu5Ac(a2-3)Gal(b1-4)GlcNAc(b1-3)Gal(b1-4)GlcNAc(b1-6)[Gal(b1-3)]GalNAc
Outline: as §1

[15] = target: Neu5Ac(a2-3)Gal(b1-4)[Fuc(a1-3)]GlcNAc(b1-3)Gal
Outline: as §1

[16] = target: Neu5Ac(a2-3)Gal(b1-4)[Fuc(a1-3)]GlcNAc(b1-3)GalNAc
Outline: as §1

[17] = target: Neu5Ac(a2-6)Gal(b1-3)GlcNAc(b1-3)[Gal(b1-4)GlcNAc(b1-6)]Gal(b1-4)Glc
Outline: as §1

Neu5Ac(a2-6)Gal(b1-4)Glc = target: Neu5Ac(a2-6)Gal(b1-4)Glc
Outline: as §1

[18] = target: Neu5Ac(a2-6)Gal(b1-4)GlcNAc(b1-2)Man(a1-3)[Neu5Ac(a2-6)Gal(b1-4)GlcNAc(b1-2)Man(a1-6)]Man(b1-4)GlcNAc(b1-4)GlcNAc
Outline: as §1

[19] = target: Neu5Ac(a2-6)Gal(b1-4)GlcNAc(b1-3)Gal(b1-4)GlcNAc(b1-3)Gal(b1-4)GlcNAc(b1-2)Man(a1-3)[Neu5Ac(a2-6)Gal(b1-4)GlcNAc(b1-3)Gal(b1-4)GlcNAc(b1-3)Gal(b1-4)GlcNAc(b1-2)Man(a1-6)]GalNAc
Outline: as §1

Neu5Ac(a2-6)GalNAc = target: Neu5Ac(a2-6)GalNAc
Outline: as §1

[20] = target: Neu5Ac(a2-6)GalNAc(b1-4)GlcNAc
Outline: as §1

[21] = target: Neu5Ac(a2-8)Neu5Gc(a2-3)Gal(b1-4)GlcNAc
Outline: as §1

[22] = target: Neu5Ac9Ac(a2-6)Gal(b1-4)GlcNAc
Outline: as §1

B1: PX14343G-pdi-535-24-535 (Parabacteroides distasonis) (protein)
chain: LDTVPKDQLAPSTTWQTEADAKGFIVGCYKDLLDGNTLLYLDCGSDIGYNNFPWEGFRPWGDGSLSSSNPGQILYDYKSIRKANTFLENVDKVTFSSDAVKANYVAQAKAIRAYKYFLMNWWYGGVPIISSYSSADEAKVERNTEQEVRDYIAKDLDEALAGIAEAPEARGYIAKGAVLAIKMREALYYGDWQKAKDAAKAIIDLKQYELDPDYTNLFKVSGVDSKEIILADQNIETLDGLGTIGQMYNNVDQGWSSIVPTQNLVDMYEMSDGLTKEESKTYDAKHPFANRDPRMAMTILYPGRDWRGDVLNTLDEKLQDGTVNKNFPTYTDNASKSALTWAKYLDPMDQYGDVWSSGACPIVFRYAEVLLTYAEAANELSGPSDEIYGYLNQIRQRVGMGEVDKAKYGTKDKLRELIRRERTVELAGEGLRRADIVRWQEDGKMLAEKVMNGDLLRVTGTINYGESEPTKRAEITGTAVIETRQFSSRNRYLPIPQTSMDKNPNLKQNPGY
glycan array binding signal (z-score) (GlcA(b1-6)Gal): -0.046
glycan array binding signal (z-score) [1]: -1.02
glycan array binding signal (z-score) [2]: 2.04
glycan array binding signal (z-score) [3]: 2.37
glycan array binding signal (z-score) [4]: 0.865
glycan array binding signal (z-score) [5]: 0.208
glycan array binding signal (z-score) [6]: -1.23
glycan array binding signal (z-score) [7]: 0.869
glycan array binding signal (z-score) [8]: 1
glycan array binding signal (z-score) (Kdn(a2-3)Gal(b1-3)GlcNAc): 0.143
glycan array binding signal (z-score) [9]: 0.086
glycan array binding signal (z-score) (Man(a1-2)Man(a1-3)Man): -0.387
glycan array binding signal (z-score) [10]: -0.762
glycan array binding signal (z-score) (Man(a1-6)Man): 2.08
glycan array binding signal (z-score) [11]: -0.159
glycan array binding signal (z-score) [12]: -0.038
glycan array binding signal (z-score) [13]: 2
glycan array binding signal (z-score) [14]: 1.55
glycan array binding signal (z-score) [15]: -0.539
glycan array binding signal (z-score) [16]: 0.588
glycan array binding signal (z-score) [17]: -0.502
glycan array binding signal (z-score) (Neu5Ac(a2-6)Gal(b1-4)Glc): -0.218
glycan array binding signal (z-score) [18]: -0.872
glycan array binding signal (z-score) [19]: 1.49
glycan array binding signal (z-score) (Neu5Ac(a2-6)GalNAc): -0.874
glycan array binding signal (z-score) [20]: -0.103
glycan array binding signal (z-score) [21]: 16.3
glycan array binding signal (z-score) [22]: 0.187
